Laboratory results: PubChem BioAssay AID624352 (Sanford-Burnham Center for Chemical Genomics, 2012)
In all, about 360,000 compounds went through this assay and about 2,600 (0.72%) were called active. The list comes from a sample in which actives are over-represented; it also holds similar structures and randomly drawn compounds. Values without a mark were called inactive.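 How the source made its calls: active means inhibition of the luminescence signal of 40% or more relative to plate controls, in a single-dose primary screen at 18.75 µM; inactive means the rest.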

Assay: blockers of HIF-2a driven luciferase – luminescence, 786-0 RCC cells, primary screen (AID 624352)
Settings: 786-0 RCC cells HIF-2a reporter, overnight, at 18.8 µM, active compounds read high

Row | Structure (SMILES) | inhibition
1 | CCOC(=O)C(=Cc1ccccc1OC)C(=O)OCC | 56.9% (active)
2 | OC(c1cc(Cl)cc(Cl)c1)c1ncc(-c2ccccc2C(F)(F)F)[nH]1 (stereo unspecified) | 14.7%
3 | Cc1[nH]c2ccc(S(N)(=O)=O)cc2c1C | 11.6%
4 | Cc1ccc2c(c1)N(CC(=O)N1CCOCC1)C(=O)CO2 | 7.44%
5 | O=C(CN1CCN(C2CCS(=O)(=O)C2)CC1)N1N=C(c2ccc(Cl)cc2)CC1c1ccco1 (stereo unspecified) | 47.5% (active)
6 | CCOC(=O)c1nn(-c2ccccc2F)c2nc(Nc3ccccc3)cc(=O)n12 | 7.21%
7 | CCOc1cc(C(=O)O)ccc1OCCOc1ccccc1 | 15.8%
8 | Cc1cccc(C)c1NC(=O)CCS(=O)(=O)c1cccc2nsnc12 | 4.25%
9 | COCc1cc(=O)n2[nH]c(C)c(-c3ccccc3)c2n1 | 11.1%
10 | Cc1cc(C(=O)N2CCCC2(C)C(=O)O)c(C)o1 (stereo unspecified) | -4.82%
11 | O=C(O)C1C2C=CC(O2)C1C(=O)NCCc1cccc(Cl)c1 (stereo unspecified) | -2.61%
12 | C=CCSc1nnc(N2C(=O)C(O)=C(C(=O)c3ccco3)C2c2ccc(F)cc2)s1 (stereo unspecified) | -55.2%
13 | CC(C)(C)C1CCC(C(=O)Nc2cccnc2)CC1 (stereo unspecified) | 10%
14 | COc1ccccc1C(=O)Nc1nc2nc(-c3ccccc3)cc(=O)n2[nH]1 | 4.83%
15 | Cc1sc2ccccc2c1CNC[C@H]1O[C@@H](n2ccc(=O)[nH]c2=O)[C@H](O)[C@@H]1O | 11.7%
16 | CC1(C)OC(=O)C2=C(C[C@@H](C3CCCC3)O[C@@H]2c2ccc(Cl)cc2)O1 | 8.87%
17 | CC(C)NC(=O)Nc1cccc2c1O[C@H](CN(C)S(=O)(=O)c1cccs1)[C@@H](C)CN([C@H](C)CO)C2=O | 12.7%
18 | Cc1ccc(Cl)c(OCC(=O)NN2CCN(C)CC2)c1 | 13.6%
19 | CC(C)n1cnc2c(Nc3cccc(Cl)c3)nc(N(CCO)CCCO)nc21 | 51.3% (active)
20 | CC(C)(C)c1ccc(Oc2ccc(N)cc2)cc1 | 94.1% (active)
21 | O=C(COc1cccc(F)c1)Oc1ccc(C(=O)c2ccccc2)cc1 | -3.52%
22 | O=S(=O)([N-]c1nc2ccccc2nc1-[n+]1ccc(Cc2ccccc2)cc1)c1ccc(Br)s1 | 52.2% (active)
23 | COc1ccc(-c2onc3ccc(C(C)=O)cc23)cc1 | -105%
24 | CC(C)c1ccc2c(c1)c(SC(C)(C)C)c(CC(C)(C)C(=O)O)n2Cc1ccc(Cl)cc1 | -26.8%
25 | Cc1ccc(SCCC(=O)NC(C(C)C)C(C)C)cc1 | 23.2%
26 | CSC1=NCCN1C(=O)c1ccc(S(=O)(=O)N2CCOCC2)cc1 | 4.81%
